Measured values published in PubChem BioAssay (NCI).
The panel holds about 79,000 compounds, 15% with a hit somewhere; the sample as a whole holds those more often. A number with no mark means an inactive call. Calls of active or inactive are those of the source. Cut-off read from the data, not from the text of the source: active = growth inhibition above about 70%; inactive = the rest.

Assay: NCI Yeast Anticancer Drug Screen. Data for the rad18 strain (AID 177)
Settings: S. cerevisiae rad18 mutant growth inhibition, stronger effect = higher value
Method: Growth inhibition of yeast strains with defined genetic alterations is measured as a screen for potential anti-cancer activity. Selected strains with alterations in DNA damage repair or cell cycle control were exposed to compounds and growth inhibition was measured relative to vehicle treated controls. The strain used in this assay is rad18

COc1cc(C(=O)/C=C/c2ccccc2O)ccc1O
growth inhibition (at 1.2 µM): 1%
growth inhibition (at 3.7 µM): 47%
growth inhibition (at 11.0 µM): 98% (active)
growth inhibition (at 33.0 µM): 98% (active)
growth inhibition (at 100.0 µM): 98% (active)

O=[N+]([O-])c1cccc2nccc(NCCCO)c12
growth inhibition (at 1.2 µM): 46%
growth inhibition (at 3.7 µM): 79% (active)
growth inhibition (at 11.0 µM): 88% (active)
growth inhibition (at 33.0 µM): 93% (active)
growth inhibition (at 100.0 µM): 94% (active)

COc1cc(/C=C2\CCc3ccccc3C2=O)cc(OC)c1OC
growth inhibition (at 1.2 µM): 5%
growth inhibition (at 3.7 µM): 8%
growth inhibition (at 11.0 µM): 7%
growth inhibition (at 33.0 µM): 35%
growth inhibition (at 100.0 µM): 73% (active)

S=C(N/N=C/c1ccccn1)Nc1ccc(Cl)cc1
growth inhibition (at 1.2 µM): -6%
growth inhibition (at 3.7 µM): -3%
growth inhibition (at 11.0 µM): -5%
growth inhibition (at 33.0 µM): 2%
growth inhibition (at 100.0 µM): 67%

COc1cc2c(c(OC)c1OC)-c1c(cc3c(c1OC)OCO3)CC(C)C(C)(O)C2OC(=O)c1ccccc1 (stereo not given)
growth inhibition (at 1.2 µM): -45%
growth inhibition (at 3.7 µM): -37%
growth inhibition (at 11.0 µM): -26%
growth inhibition (at 33.0 µM): -10%
growth inhibition (at 100.0 µM): 46%

Cc1cccc2c(C(O)CBr)cc(-c3ccc(Cl)cc3)nc12 (stereo not given)
growth inhibition (at 1.2 µM): -3%
growth inhibition (at 3.7 µM): 17%
growth inhibition (at 11.0 µM): 98% (active)
growth inhibition (at 33.0 µM): 95% (active)
growth inhibition (at 100.0 µM): 88% (active)

COc1cc(C2c3cc4c(cc3OC(Nc3ccccc3)C2C)OCO4)cc(OC)c1O (stereo not given)
growth inhibition (at 1.2 µM): 0%
growth inhibition (at 3.7 µM): -1%
growth inhibition (at 11.0 µM): -7%
growth inhibition (at 33.0 µM): 1%
growth inhibition (at 100.0 µM): 92% (active)

Cc1ccc2ccc3cccc4ccc1c2c34
growth inhibition (at 1.2 µM): -4%
growth inhibition (at 3.7 µM): 0%
growth inhibition (at 11.0 µM): 11%
growth inhibition (at 33.0 µM): 60%
growth inhibition (at 100.0 µM): 82% (active)
